The entries come from a sample that favours hits as a whole.
Pf Dd2 inh: Plasmodium falciparum Dd2 growth inhibition; P. falciparum Dd2 growth, SYBR Green, 72 h; Potency, µM (highest dose often 28.9 µM), hits mostly inhibitors; 120,000 tested, 4.3% active; active means well fitted inhibition curve with a large enough effect; further: nearly all actives have a fitted effect of over 65% in size
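Readout: SYBR Green fluorescence, 485 nm excitation, 535 nm emission, after ~16 h lysis at 37C. Before that, Dd2-infected red cells (2.5% hematocrit) grew 72 h with compound, 29 uM top final concentration.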
Of the large screens only hits and unclear results are named; the others gave an inactive call.

O=C(NC1CCCC1)C1c2ccccc2C(=O)N(C2CCCC2)C12CCCCC2 (stereo not given)	Pf Dd2 inh 10µM
COc1ccc(CNC(=O)C(C)Sc2nc(-c3ccccc3)cc(C(F)(F)F)n2)cc1 (stereo not given)	none
COc1cc2ncnc(N3CC4CCC(C3)N4CC(F)(F)F)c2cc1OC	none
CCCCSCc1cc(C(=O)N2Cc3nnc(C)n3C(C)C2)oc1C (stereo not given)	none
CCOC(=O)c1ccc(NC(=O)CSc2nc3c(c(=O)[nH]2)CN(Cc2ccccc2)CC3)cc1	none
Cc1nc2ccccc2n1CCc1nc2c3ccccc3nc(SCC(=O)Nc3ccc(C(C)C)cc3)n2n1	Pf Dd2 inh 8.91µM
CN(C)C(=O)c1cccnc1OC1CCN(S(=O)(=O)Cc2ccccc2Cl)C1 (stereo not given)	none
FC(F)(F)Oc1ccc(Nc2cnc3ccc(N4CCOCC4)nn23)cc1	Pf Dd2 inh 11µM
CC(C)N1CCOC[C@H]1c1ncc(-c2ccc(OC(F)(F)F)cc2)[nH]1	none
O=C(O)c1ccc2c(c1)n(Cc1ccccc1)c(=O)c1ccnn12	none
COc1ccc(CN2CCC(CO)(CN3CCCC3)CC2)cc1C	none
CC(NC(=O)CCc1ccccc1)C(=O)N1CCN(c2ccccn2)CC1 (stereo not given)	none
Cc1cccc(N2CCN(C(=O)c3ccc4c(Cl)c5c(nc4c3)CCCC5)CC2)c1C	Pf Dd2 inh 11.2µM
COc1cccc(C(=O)NC(c2ccc(Cl)cc2)c2cc(Cl)c3cccnc3c2O)c1 (stereo not given)	Pf Dd2 inh 3.2µM
COC(=O)CNC(=O)C1c2ccccc2C(=O)N(C2CCCC2)C12CCCCC2 (stereo not given)	none
CN(C)C(=O)C1=NOC2CN(C(=O)Nc3cccnc3)CC12 (stereo not given)	none
COc1ccccc1-c1cc([C@H]2CN3CC[C@H]2C[C@@H]3CNC(=O)c2ccc(C)cc2)n(C)n1	none
CCN1C(=O)C2(CCN(S(=O)(=O)c3cccs3)CC2)c2ccccc21	none
Cc1cnc(-c2ccccc2)n1C1CCCN(C(=O)COc2ccc(F)cc2)C1 (stereo not given)	Pf Dd2 inh 2.8µM
CCn1c2ccccc2c2nnc(N3CCN(c4cccc(Cl)c4)CC3)nc21	none
COc1cccc(CNC(=O)c2c[nH]c3ncccc23)c1	none
COCCN1CC2(CCCN(C(=O)c3ccccc3-n3cncn3)C2)CCC1=O (stereo not given)	none
COCCCNC(=O)CCc1nc(C2CCCN2S(C)(=O)=O)no1 (stereo not given)	none
COCCN1C(=O)CSC12CCN(C(=O)Nc1ccccc1C)CC2	none
Cc1ccccc1C(=O)N1C[C@@H](COCC2CC2)[C@H](c2ccncc2)C1	none
CCOC(=O)c1cnc2ccc(OC(F)(F)F)cc2c1Nc1ccccc1C(=O)O	Pf Dd2 inh 10µM
CNC(=O)[C@@H](c1ccccc1)N1CCC[C@H]1C(=O)N1CCOCC1	none
COC(=O)c1ccc(Cn2c(SCC(=O)Nc3ccc(F)cc3)nc3ccccc32)cc1	none
CCCNC(=O)N1CCC2(CCCN(Cc3cccc(F)c3F)C2=O)C1 (stereo not given)	none
O=C1NC[C@@H](CCC(=O)N2CCN(c3ccccc3)CC2)N2C[C@@H](NCc3ccc(CO)o3)C[C@@H]12	none
COc1ccccc1CC(=O)N1CCC[C@H]1c1nc(-c2ccccc2Cl)no1	none
CC1=C(C(=O)OC(C)C)C(c2ccccc2Cl)N2C(CC(=O)N3CCCC3)=CSC2=N1 (stereo not given)	none
Cc1ccccc1C(=O)Nc1ccc2nc(N3CCCCC3)cc(C)c2c1	none
CC1CCCN(CCCNC(=O)c2cc3c(Cl)nc4ccccc4c3s2)C1 (stereo not given)	Pf Dd2 inh 4.47µM
Fc1ccc(-c2ccc3ncc(Nc4ccnc(N5CCOCC5)c4)n3n2)cc1	Pf Dd2 inh 0.56µM
COCC(=O)NC[C@H]1O[C@@H](CC(=O)N2CCN(c3ccccc3OC)CC2)[C@H](O)[C@@H]1O	none
Cc1cccc(C(=O)N2CCCN(Cc3ccncc3)C(c3ccccc3)CC(=O)NCC2)c1 (stereo not given)	Pf Dd2 inh 2.24µM
O=C1Cc2c(-c3ccccc3Cl)n[nH]c2CN1Cc1ccccc1	none
O=C(NCc1cccnc1)C1CCC(=O)N1C1CCN(C(=O)Cc2ccccc2F)CC1 (stereo not given)	none
Cc1ccc(CN2CCSc3ccc(C(=O)N4CCN(c5ccc(Cl)cc5)CC4)cc32)cc1	Pf Dd2 inh 8.91µM
NCc1ccc(Oc2ccc(F)c(Cl)c2)cc1	none
COc1ccccc1OC1CCN(Cc2cc3n(n2)CCNC3)CC1	none
O=C1CC(c2ccccc2)N(Cc2ccncc2)CCCN(C(=O)c2ccc3ccccc3n2)CCN1 (stereo not given)	none
Cc1cc(N2CCN(C)CC2)nc2ccc(NC(=O)c3ccc(C(C)(C)C)cc3)cc12	Pf Dd2 inh 6.3µM
COCCOCC(=O)N1CCCCCNC(=O)[C@@H]2CCC[C@@H]21	none
Cc1nc(-c2ccccc2)sc1-c1ccc(SCC(=O)Nc2cccc(C(F)(F)F)c2)nn1	none
Cc1noc(C)c1CN1CCN(C(=O)C2CCCN2)CC1 (stereo not given)	none
COc1ccc(-c2noc(-c3nc(Cc4ccccc4)no3)n2)cc1OC	none
O=C1NCCCCCN(C(=O)c2ccco2)[C@H]2CCC[C@@H]12	none
Cc1nc2ccccc2n1CCc1nc2c3ccccc3nc(SCC(=O)Nc3ccc(Br)cc3F)n2n1	none
Cc1ccc(-c2cc(C3CCN(C(=O)c4ccncc4)CC3)[nH]n2)cc1	none
O=C1CC(c2ccccc2)N(Cc2ccncc2)CCCN(C(=O)c2ccsc2)CCN1 (stereo not given)	Pf Dd2 inh 5.62µM
CCOCCCN(Cc1ccco1)C(=O)c1cc2c(=O)[nH]c3ccc(C)cc3c2s1	Pf Dd2 inh 10µM
Cc1cc(SCC(=O)Nc2ccc(Cl)cc2)nc2ccccc12	none
O=C1CC(c2ccccc2)N(Cc2ccncc2)CCCN(C(=O)CN2C(=O)CCC2=O)CCN1 (stereo not given)	none
COc1cccc(CNC(=O)[C@@H]2C[C@@H](O)CN2C2CCN(C(=O)c3nccn3C)CC2)c1	none
COc1cc(-c2noc(CN3CCN(c4ccccc4)CC3)n2)cc(OC)c1OC	none
Cc1ccc(CNC(=O)CSc2ccc(-c3sc(-c4ccccc4)nc3C)nn2)cc1	none
COc1cc(-c2onc(C)c2C(=O)NCCCc2ccccc2)cc(OC)c1OC	Pf Dd2 inh 11µM
Cc1cccnc1NCCNc1nc(C(C)C)nc2c1cnn2C	none
CN(Cc1ccc(F)cc1)c1ccc2ncc(Nc3ccnc(N4CCOCC4)c3)n2n1	Pf Dd2 inh 4µM
Cc1cccc(CN2CCc3c(n(Cc4cccnc4)n(-c4ccccc4)c3=O)C2)n1	none
Cc1ccc(Cn2ccn(Cc3cccc(C(F)(F)F)c3)c(=O)c2=O)cc1	none
COc1ccc(C(=O)NC[C@H]2C[C@@H]3CCN2C[C@@H]3c2cc(-c3ccccc3Br)nc(C)n2)cc1	Pf Dd2 inh 7.08µM
COc1ccc(CCC(=O)N[C@@H]2CN(c3ccncn3)C[C@H]2CN(C)C)cc1	none
CC(=O)Nc1ccc(NC(=O)c2ccc3c(c2)CCN3S(=O)(=O)c2ccc(Cl)cc2)cc1	none
O=C(CCN1c2ccccc2Sc2ccccc21)N1CCCC(c2nc(C3CCOCC3)no2)C1 (stereo not given)	none
Cc1nc(-c2ccc(C(F)(F)F)cc2)cc([C@H]2CN3CC[C@H]2C[C@@H]3CNC(=O)C2CC2)n1	none
Cc1ccc(N2CCN(C(=O)c3noc(-c4ccc(F)cc4)n3)CC2)c(C)c1	none
O=S(=O)(NC[C@H]1C[C@@H]2CCN1C[C@@H]2CN1CCOCC1)c1ccccc1	none
